CHT PAM: allosteric activators of human choline transporter CHT. Q9GZV3. CHT-expressing cells, membrane potential dye, choline EC20; stronger effect = higher value; LV-AA mutant CHT in HEK293 cells. B-score at 10 µM. actives 0.49% (n = 310,000);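 active = initial fluorescence not abnormally high and integrated response B-score, plate-corrected, over 3 SD above library mean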
Target sequence (Q9GZV3 whole entry, looked up): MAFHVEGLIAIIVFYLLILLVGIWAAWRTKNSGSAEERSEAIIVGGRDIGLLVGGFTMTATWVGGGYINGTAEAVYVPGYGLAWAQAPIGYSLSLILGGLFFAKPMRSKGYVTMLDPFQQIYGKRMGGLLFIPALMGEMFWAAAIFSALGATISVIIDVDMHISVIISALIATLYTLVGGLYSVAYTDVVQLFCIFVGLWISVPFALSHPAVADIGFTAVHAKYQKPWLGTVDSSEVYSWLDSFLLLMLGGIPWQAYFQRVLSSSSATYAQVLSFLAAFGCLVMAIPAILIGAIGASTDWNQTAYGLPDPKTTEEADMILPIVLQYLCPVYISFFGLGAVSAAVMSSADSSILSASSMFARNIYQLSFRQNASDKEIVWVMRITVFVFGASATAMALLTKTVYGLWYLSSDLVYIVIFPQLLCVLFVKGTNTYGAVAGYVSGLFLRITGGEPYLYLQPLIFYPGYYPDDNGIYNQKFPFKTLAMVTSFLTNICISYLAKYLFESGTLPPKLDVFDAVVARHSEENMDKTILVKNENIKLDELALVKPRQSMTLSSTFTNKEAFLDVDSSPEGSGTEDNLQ
PKA-R2B act: activates the human PKA-R2B holoenzyme complex; actives 0.079% (n = 340,000); AID 504700; PKA-R2B holoenzyme dissociation, Cy5-IP20 fluorescence polarization; R2B truncated from residue 108, S112A mutant; 0% DMSO only, 100% 113 µM cGMP; P22694+P31323; activation, % at 11.4 µM;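 active = activation above a cutoff set at the mean over all compounds plus 3 SD, cut at about 18% in these data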;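 note: higher means more holoenzyme dissociation and a rise in polarization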
CHT inh: inhibits the human high affinity choline transporter | Q9GZV3 | CHT-expressing cells, membrane potential dye, choline response; stronger effect = lower value | B-score at 10 µM | actives 0.86% (n = 310,000) | AID 488975;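 active = B-score over 3 SD under the library average, and starting fluorescence ratio not unusually high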;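 note: choline stimulus applied at its EC90 after an EC20 pre-addition; B-score computed on integrated fluorescence ratio after choline addition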
PKA-R1A act: activates the PKA-R1A holoenzyme complex. actives 0.083% (n = 340,000). AID 504707. activation, % at 11.4 µM. PKA-R1A dissociation, Cy5-IP20 fluorescence polarization; scaled: DMSO 0%, 113 µM cGMP 100%. P00514+P68181;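 active = percent activation above the mean of all tested compounds plus 3 SD, cut at about 19% in these data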;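 note: higher means more PKAc released from R1A so a rise in polarization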
TMEM16A inh: blocks the mouse calcium-activated chloride channel TMEM16A; Q8BHY3; actives 1.2% (n = 310,000); HEK293 TMEM16A/YFP iodide influx fluorescence, ionomycin; normalized B-score (activity score, 25-100; higher = stronger inhibition) at 10 µM;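 active = ratio plate-corrected score three or more library SD toward inhibition, starting fluorescence score within five deviations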;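 note: score derived from kinetic fluorescence span divided by baseline fluorescence per well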
TMEM16A act: activators or potentiators of mouse TMEM16A chloride channel; HEK293 TMEM16A/YFP-H148Q/I152L, iodide quench fluorescence; stronger effect = lower value; actives 0.3% (n = 340,000); B-score at 10 µM; Q8BHY3;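 active = fluorescence-ratio B-score plate-corrected deviation score at least 3 library SD below zero, with starting fluorescence score within 5 deviations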;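 note: channel opened by trigger with iodide after compound preincubation; score built on the fluorescence ratio of max minus min over baseline; more negative score means more quench and so TMEM16A activation or potentiation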
CHT block conf: human CHT inhibition, confirmatory screen; shares compounds with CHT inh; CHT-expressing cells, choline membrane potential dye; LV-to-AA substituted CHT, HEK293 cells; CHT activity remaining % of control (stronger effect = lower value), % at 10 µM; actives 70% (n = 2,400);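 active = choline transporter activity left, mean of duplicates at 10 µM, below buffer-only control mean minus 3 SD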;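 note: depolarization triggered by choline at its EC90 following an EC20 pre-addition; 0% = hemicholinium-3 full block and 100% = buffer-only control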
HEK293 MPD ctr: activity in parental HEK293 cells lacking CHT; shares compounds with CHT inh; membrane potential dye, choline response; active = decrease or increase beyond buffer ±3SD; membrane potential ratio readout (active if shifted either direction beyond buffer ±3SD; no single direction) at 10 µM; actives 4% (n = 2,400); AID 493222;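 note: parental cells lack the transporter so any hit is non-specific; ratio is peak minus trough fluorescence over baseline after EC90 choline challenge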
* = called active by the depositor; i = inactive; · = no result shown. Only some compounds are listed: those with a hit (about 2.5% of all), similar ones and a draw of the others.

SMILES	CHT PAM	PKA-R2B act	CHT inh	PKA-R1A act	TMEM16A inh	TMEM16A act	CHT block conf	HEK293 MPD ctr
CC1CCN(CCc2nc3cc(NS(=O)(=O)c4ccccc4)ccc3n2C)CC1	i	5	-9.3*	2	i	i	37%*	i
Cc1cc(C)n(-c2nc(NCC(C)O)c3c4c(sc3n2)COC(C)(C)C4)n1 (centres undefined)	i	-7	i	-4	i	i	·	·
CCC(NC(=S)NCc1ccc(F)cc1)c1ccccc1 (centres undefined)	i	-9	i	-6	i	i	·	·
Oc1c(Br)cc(Br)cc1C=Nc1ccc2[nH]ncc2c1	i	-16	-5.6*	6	i	i	65%*	i
COc1cccc2c1O/C(=N\O)C(C(=O)Nc1ccc(C)cc1)C2 (centres undefined)	i	8	i	6	i	i	·	·
C=CCn1c(SCC(=O)NC(=O)Cc2ccccc2)nnc1-c1ccccc1F	·	5	·	5	·	i	·	·
CC(=O)c1cc2c(cc1NC(=O)CCNC(=O)c1ccccc1Cl)OCO2	i	-2	-5.6*	-4	i	i	50%*	i
COc1ccc(C(=O)N(C)C2CCCc3ccccc32)cc1OC1CCN(C(C)C)CC1 (centres undefined)	i	3	-10*	5	i	i	15%*	i
CC(C)OC(=O)C(C)Nc1ccc(F)c(Cl)c1 (centres undefined)	i	8	i	-1	i	i	·	·
CC(=O)/C(C#N)=C1\NC(=O)C(Cc2ccc(C)c(Cl)c2)S1 (centres undefined)	i	-7	-7*	5	i	i	i	i
CC(=O)N(C)c1ccc(NC(=O)C(Sc2ccccc2)c2ccccc2)cc1 (centres undefined)	i	·	-5.5*	·	i	i	65%*	i
COc1ccccc1CCNC(=O)C(=O)NCC1CCCN1S(=O)(=O)c1ccccc1 (centres undefined)	i	7	i	-4	i	i	·	·
CN(C)C(=O)c1ccccc1Sc1ccc(Cl)cc1Cl	i	1	-5*	-7	i	i	i	i
COc1ccc(NC(=O)C2CCCN2C(=O)Nc2ccc(OC)cc2)cc1 (centres undefined)	·	6	·	2	·	i	·	·
O=C(NCCCN1CCCC(O)C1)c1cc(COc2ccc(F)cc2F)on1 (centres undefined)	i	1	i	-8	i	i	·	·
COc1cccc(C(=O)C(C#N)=C(SC)SC)c1	i	3	-5.8*	10	i	i	36%*	i
COC(=O)c1ccc(OC)c(Cn2c(=O)n(C)c(=O)c3sccc32)c1	i	-12	i	-3	i	i	·	·
Cc1cc(C)c(C#N)c(SCS(=O)Cc2ccccc2)n1 (centres undefined)	i	4	-5.9*	13	i	i	i	i
CC(=O)N(c1ccc(Cl)cc1)c1cn(C(C)=O)c2ccccc12	i	0	i	3	i	i	·	·
CC(C)CC(=O)Nc1nc(=S)ss1	i	-9	-6.8*	2	100*	i	40%*	i
